Laboratory results from PubChem BioAssay (EPA / NIEHS).
Activity calls are given as the source filed them. Rule for the calls: active = hit-call score of the fitted dose curve at least 0.9, where 1 is the maximum; inactive = score below 0.9.

test: CCTE_Shafer_MEA_acute_burst_number: CCTE's Neural Acute Assay for Single-Electrode Bursts, Shafer Lab (AID 2284013)
Procedure: CCTE_Shafer_MEA_acute assay is conducted using Axion Biosystems 48 well microelectrode array (MEA) plates and Maestro recording system. Each well of the MEA plate contains a grid of 16 microelectrodes embedded in the culture surface. Electrically active cells, such as neurons, can be cultured over the electrodes, and electrical activity in these cells can be recorded extracellularly. The spontaneous firing of neurons is captured from each electrode on a microsecond timescale providing both temporally and spatially precise data. […] The CCTE_Shafer_MEA_acute assay uses primary cultures of rat cortical neurons. As these cultures mature over time, neural networks develop functional activity and form cohesive networks in which electrical activity can be highly coordinated. Baseline 40-minute recordings are made on days post-plating 13 or 15, followed by a secondary 40-minute recording after chemical exposure.CCTE_Shafer_MEA_acute_burst_number is a component of the CCTE_Shafer_MEA_acute assay. It measures the total number of single-electrode bursts (temporally-clustered groups of action potential firing) during a recording in a microelectrode array (MEA) using Axion Biosystems Maestro 768 channel amplifier with the AxIS adaptive spike detector. The recordings before and after chemical treatment are used to calculate a percent change in the burst number in each well.Data from the assay component CCTE_Shafer_MEA_acute_burst_number was analyzed into 1 assay endpoint. This assay endpoint, CCTE_Shafer_MEA_acute_burst_number, was analyzed in the negative analysis fitting direction relative to DMSO as the negative control and baseline of activity. Using a type of functional reporter, gain or loss-of-signal activity can be used to understand electrical activity.
Spontaneous activity in the cortical cultures was recorded using an Axion Biosystems Maestro 768 channel amplifier and Axion Integrated Studios (AxIS) v1.8 (or later) software. The amplifier recorded from all channels simultaneously (gain = 1200 x; sampling rate = 12.5 kHz/channel): raw signals were filtered with a Butterworth band-pass filter (300-5000 Hz), which filters out slower local field potentials leaving only fast potentials, i.e., "spikes", arising from extracellular currents associated with action potentials (Pine 2006; Wheeler and Nam 2011). On-line spike detection of filtered signals was conducted with the AxIS adaptive spike detector, using a threshold of 8x the root mean squared (rms) noise on each channel. Any electrodes with rms noise levels greater than 5 uV were grounded (e.g., no data were recorded). Once grounded, an electrode was grounded for the duration of the experiment. All recordings were conducted at 37 C. Wells were deemed usable if on the day of the exposure >/= 10 electrodes were active (defined as >/= 5 spikes/min). On DIV 13 or 15, a minimum of three wells from one cortical culture preparation were treated with each compound (0.03-40 uM). Prior to recording baseline activity, each mwMEA plate was placed in the Maestro at 37 C and allowed to sit for 20 min while firing rates stabilized. Baseline activity (40 min) was recorded before the addition of each compound. An additional 40 min of spontaneous activity was recorded in the presence of each compound. Changes in network parameters relative to baseline were assessed following compound treatment.

| SMILES | outcome | AC50 |
| --- | --- | --- |
| CCC(C)(C)C(=O)O[C@H]1C[C@@H](C)C=C2C=C[C@H](C)[C@H](CC[C@@H]3C[C@@H](O)CC(=O)O3)[C@H]21 | inactive | – |
| O=C(O)c1cc(N=Nc2ccc(S(=O)(=O)Nc3ccccn3)cc2)ccc1O | – | 0.0299 µM (active) |
| CCCCC(CC)COC(=O)CCCCCCCCC(=O)OCC(CC)CCCC (stereo not drawn) | inactive | – |
| Cc1[nH]cnc1C[C@H]1CCc2c(C)c3ccccc3n2C1=O | inactive | – |
| Cn1cnc([N+](=O)[O-])c1Sc1ncnc2nc[nH]c12 | inactive | – |
| CCCN(C1CCN(C(=O)C2CCNCC2)CC1)[C@@H]1CCc2ccc(OC)cc2C1 | inactive | – |
| CCCCCCc1ccc(O)cc1O | – | 12.5 µM (active) |
| CCCCCCCCCCCCc1ccccc1 | inactive | – |
| Cn1c(=O)c2c(ncn2C)n(C)c1=O | inactive | – |
| CC[C@H]1CC[C@H](NCc2cc3c(cc2OC)[C@H]2C[C@H]2C(=O)N3C)[C@H](c2ccccc2)N1 | – | 3.09 µM (active) |
| O=C(O)CCN(C1(C(=O)NO)CCCC1)S(=O)(=O)c1ccc(Oc2ccc(F)cc2)cc1 | inactive | – |
| COc1cccc(-c2ccc(/C=C\CN3CCCCCC3)cc2Cl)c1 | inactive | – |
| CCOC(=O)c1ccc(C2CCC(NC[C@H](O)COc3ccc(O)c(NS(C)(=O)=O)c3)CC2)cc1 (stereo partly drawn) | inactive | – |
| CC[C@H]1OC(=O)[C@H](C)[C@@H](O[C@H]2C[C@@](C)(OC)[C@@H](O)[C@H](C)O2)[C@H](C)[C@@H](O[C@@H]2O[C@H](C)C[C@H](N(C)C)[C@H]2O)[C@](C)(O)C[C@@H](C)C(=O)[C@H](C)[C@@H](O)[C@]1(C)O | inactive | – |
| On1ccccc1=S | inactive | – |
| O=P(OC(CCl)CCl)(OC(CCl)CCl)OC(CCl)CCl | inactive | – |
| CC(C)=CCCC(C)=CC=O | inactive | – |
| COc1ccc2sc(C(=O)Nc3nnn[nH]3)c(OC(C)C)c2c1 | inactive | – |
